Among all 1,300 compounds or so, about 380 (29%) were called active. Roughly 37% stayed inconclusive and do not appear here. The call rests on the fitted dose curve; in most records, active means well fitted inhibition curve with a large enough effect; inconclusive means small, poorly fitted or top-dose-only effect; inactive means flat fitted curve, though single readings scatter. This is one part of the list. Entries that show only a call come without a potency.
Potency means the concentration at half of the fitted maximal effect.

Sequence of Thyrotropin receptor (Homo sapiens) (P16473 whole entry, looked up): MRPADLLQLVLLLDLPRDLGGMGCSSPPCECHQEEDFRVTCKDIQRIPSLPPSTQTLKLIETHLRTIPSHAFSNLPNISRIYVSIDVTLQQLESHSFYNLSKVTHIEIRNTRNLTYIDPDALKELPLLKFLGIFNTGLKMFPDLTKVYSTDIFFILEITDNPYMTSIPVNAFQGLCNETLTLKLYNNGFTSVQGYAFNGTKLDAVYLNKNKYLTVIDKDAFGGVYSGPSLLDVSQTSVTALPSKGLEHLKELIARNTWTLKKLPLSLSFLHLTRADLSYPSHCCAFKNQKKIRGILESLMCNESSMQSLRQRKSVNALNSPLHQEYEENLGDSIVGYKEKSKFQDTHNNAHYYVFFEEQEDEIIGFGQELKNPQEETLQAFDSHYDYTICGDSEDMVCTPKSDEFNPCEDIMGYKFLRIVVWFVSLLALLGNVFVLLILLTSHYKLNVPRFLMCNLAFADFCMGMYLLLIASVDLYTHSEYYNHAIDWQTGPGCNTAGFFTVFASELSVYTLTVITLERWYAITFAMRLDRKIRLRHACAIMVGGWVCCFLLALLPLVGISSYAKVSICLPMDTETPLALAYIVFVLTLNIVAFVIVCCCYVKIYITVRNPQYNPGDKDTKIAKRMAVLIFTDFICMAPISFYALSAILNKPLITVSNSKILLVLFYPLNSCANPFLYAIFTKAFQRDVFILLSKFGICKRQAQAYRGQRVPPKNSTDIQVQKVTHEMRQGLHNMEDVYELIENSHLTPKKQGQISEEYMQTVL

The target in the assay is Thyrotropin receptor (Homo sapiens) (UniProt P16473). Description: qHTS for antagonists of the Thyroid Stimulation Hormone Receptor: Hit Validation in Primary Screen. Further: nearly all actives have a fitted effect of over 80% in size. The following applies: TSHR-expressing cells, cAMP antagonist mode; series mostly up to 58 µM. Summed up:
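TSHR-expressing cells were pretreated with compound, then stimulated with TSH at EC80 (4nM final) for 2 hours at 37 deg C. Cellular cAMP measured by competitive HTRF (anti-cAMP cryptate, cAMP-d2) after 30 min at room temperature.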
A general note: qHTS replaces the single test concentration by a dilution series.
Consider `N#Cc1c(SCc2c(Cl)cccc2Cl)nc(N)[nH]c1=S`, for which the Potency is 19 µM (active). As to `O=S(=O)(Nc1ccc2cn[nH]c2c1)c1cc(Br)ccc1Br`, the Potency was 21.3 µM (active). For the molecule `CCN(c1ccccc1)S(=O)(=O)c1ccc(NC(=O)c2nc(S(C)(=O)=O)ncc2Cl)cc1`, the Potency was 26.9 µM (active). `COc1cccc(COc2cc3ccccc3nc2C)c1`: the Potency is 23.9 µM (active).

As to `COc1ccccc1NC(=O)NNC(=O)CCN1CCOCC1`, the Potency entry is “inactive”. Take `Cc1ccccc1Oc1cc(-n2ncc(Cl)c(Cl)c2=O)ncn1`: the Potency is 12 µM (active). To `O=S(=O)(C/C(=C/CO)S(=O)(=O)c1ccccc1)c1ccccc1` belongs “inactive”; to `Cc1ccc(CCNC(=O)C2CCN(S(=O)(=O)c3cccc4cccnc34)CC2)cc1`, “inactive”. For the molecule `COCCNc1oc(Cc2cccc3ccccc23)nc1C#N`, the Potency result was “inactive”. As to `Cc1cc2nc(SCCOC(=O)Nc3ccc(Cl)cc3)nc(C)c2cc1C`, the Potency result was “inactive”. As to `COC(=O)c1ccc(/C(O)=C(\C#N)c2nc3ccccc3s2)cc1`, the Potency was 15.1 µM (active). For the molecule `CC(C)C1Nc2c(O)cc(Cl)c([N+](=O)[O-])c2C2C=CCC21` (configuration not stated), the Potency was 8.49 µM (active). For the molecule `CCCN1CCN(CCCNC(=O)Cn2nc(C)n3c(cc4cc(OC)ccc43)c2=O)CC1`, the Potency result was “inactive”. Take `N#C/C(=N/Nc1ccc(OC(F)(F)F)cc1)C(N)=S`: the Potency is 6.01 µM (active). With `Cn1nnnc1SCC1=C(C(=O)O)N2C(=O)C(NC(=O)C3CC3c3ccccc3)C2SC1` (configuration not stated), the Potency result was “inactive”. Turning to `CC(=O)c1ccc(S(=O)(=O)N2CCN(CCOc3ccc(Br)cc3)CC2)cc1`, the Potency is 30.1 µM (active). Take `N#CC1=C(N)NC(SCc2ccc(Br)cc2)=C(C#N)C12CCCCC2`: the Potency is 23.9 µM (active).

For the molecule `O=C(Nc1ccc(Cl)c(Cl)c1)c1cccc(S(=O)(=O)NCc2cccnc2)c1`, the Potency is 13.5 µM (active). Regarding `O=C(Nc1cccc2ccccc12)c1ccccc1`, the Potency result was “inactive”.

With `O=C(Nc1nc2ccc(F)cc2s1)C1CCN(S(=O)(=O)c2cc([N+](=O)[O-])ccc2Cl)CC1`, the Potency was 19 µM (active).

On to `COc1ccc(/C=C/C(=O)N2CCN(C)CC2)cc1OC`, for which the Potency result was “inactive”. For the molecule `O=C(NCCc1ccccc1)c1cc2ccccc2oc1=O`, the Potency result was “inactive”. Take `N#Cc1nc(-c2ccccc2)oc1N1CCN(C(=O)c2ccco2)CC1`: the Potency entry is “inactive”. Turning to `Cc1ccc(CNS(=O)(=O)c2ccc(CN3C(=O)c4cccnc4C3=O)s2)o1`, the Potency result was “inactive”. Turning to `Cc1nc2ccccc2n1CC(=O)N/N=C\C=C\c1ccccc1`, the Potency entry is “inactive”.

As to `COc1ccc(C(=O)c2ccccc2)c2c(O)ccc(C(=O)c3ccccc3)c12`, the Potency was 12 µM (active).

As to `C=CCSc1nsc(NC(=O)Nc2ccc(F)cc2)n1`, the Potency was 7.57 µM (active). As to `Cc1cc(C)c(C2=NOC3C4CCC(C4)C23)c(C)c1` (configuration not stated), the Potency entry is “inactive”.

With `O=C(CSc1ccc(F)cc1)N1CCC(c2nc3ccccc3s2)CC1`, the Potency was 37.9 µM (active). `Oc1c(Cl)cc(Cl)c(Cl)c1Cc1c(O)c(Cl)cc(Cl)c1Cl`: the Potency was 2.13 µM (active). For the molecule `CC(=O)N(C)c1ccc(N=NC2C(=O)N(C(N)=S)N=C2C)cc1` (configuration not stated), the Potency result is “inactive”. As for `CCN1C(=NCc2ccc(OC)cc2)N[C@@H](CCc2ccccc2)[C@H](C(=O)NCc2ccc(OC)cc2)[C@H]1C`, the Potency entry is “inactive”. To `O=C(Cn1ncc2c([nH]c3ccccc32)c1=O)NCC1CCN(Cc2ccc(F)cc2)CC1` belongs “inactive”; to `O=C(CSc1ccccn1)Nc1cccc2ccccc12`, “inactive”; to `COc1ccccc1N1CCN(c2nc(C)nc3c2oc2ccccc23)CC1`, 26.9 µM (active). On to `COc1ccc(/C=N/n2c(C)nnc2C)c(OC)c1OC`, for which the Potency entry is “inactive”. Regarding `O=C(O)c1ccc(S(=O)(=O)N(Cc2ccccc2)Cc2ccccc2)cc1`, the Potency result is “inactive”. Turning to `c1ccc(C(c2nnnn2Cc2ccco2)N2CCN(c3nc4ccccc4s3)CC2)cc1` (configuration not stated), the Potency entry is “inactive”. `CSCC[C@H](NC(=O)c1ccc(Cl)c(S(=O)(=O)N2CCCC2)c1)c1nc2ccccc2[nH]1`: the Potency entry was “inactive”. For the molecule `COc1cccc(OCC(O)CN2CC(C)CC(C)C2)c1` (configuration not stated), the Potency entry was “inactive”.

As for `CCn1nc([N+](=O)[O-])c(C(C#N)c2nc3cc(C(F)(F)F)ccc3s2)c(Cl)c1=O` (configuration not stated), the Potency was 2.69 µM (active). Take `COc1ccc(-c2nnc(NC(=O)c3ccc4c(c3)OCCO4)o2)cc1`: the Potency entry is “inactive”. To `COc1ccc(-c2nn(-c3ccccc3)cc2/C=N/NC(=O)c2ccc(Br)o2)cc1` belongs 9.53 µM (active). In the case of `CC1CN(C(=O)CCn2c(=O)oc3ccccc32)CC(C)O1` (configuration not stated), the Potency entry was “inactive”. On to `Cn1c(CNC(=O)C(Cc2ccccc2)NC(=O)c2ccccc2)cc(=O)n(C)c1=O` (configuration not stated), for which the Potency entry was “inactive”. As to `COc1cc(NC(=O)c2cc3ccccc3cc2O)c(OC)cc1Cl`, the Potency was 10.7 µM (active). Regarding `CN(C)/C=C(/C(=O)c1ccc(Cl)cc1)S(=O)(=O)c1ccc(Cl)cc1`, the Potency result is “inactive”. In the case of `O=C(Nc1ccc(Cl)c(S(=O)(=O)N2CCOCC2)c1)c1ccc(OCC2CCCO2)cc1` (configuration not stated) it was 15.1 µM (active).

With `COc1ccc(-c2nnc(CSc3nc4ccccc4c(=O)n3CC3CCCO3)o2)cc1OC` (configuration not stated), the Potency entry is “inactive”. Regarding `COc1ccc(CNC(=O)C2CCCN2C(=O)NCc2ccccc2)cc1` (configuration not stated), the Potency entry is “inactive”. `NC(=O)c1cc(S(=O)(=O)NCc2ccc(F)cc2)cs1`: the Potency result is “inactive”.

On to `O=C(Nc1nc(-c2ccccc2)cs1)c1ccccc1NS(=O)(=O)c1ccc(F)cc1`, for which the Potency is 3.38 µM (active). Turning to `COC(=O)c1ccc(C2C(Oc3ccccc3C)C(=O)N2CCc2ccc(OC)c(OC)c2)cc1` (configuration not stated), the Potency entry is “inactive”. `Nc1nc(SCC(=O)Nc2ccc([N+](=O)[O-])cc2)[nH]c(=O)c1NC(=O)c1ccc(Br)cc1`: the Potency entry was “inactive”. In the case of `NC(=O)c1ccc(CN2CCc3ccccc3C2)cc1`, the Potency result is “inactive”. For the molecule `Cc1ccccc1C(=O)N1CCN(c2ccc(NC(=S)NC(=O)c3ccco3)cc2)CC1`, the Potency is 21.3 µM (active).

Take `CC1CCCCN1C(=O)CSCC(=O)Nc1nc(-c2cccs2)cs1` (configuration not stated): the Potency is 30.1 µM (active).

Consider `Cc1nnc(Sc2cc(NCCCO)c([N+](=O)[O-])c3nonc23)s1`, for which the Potency was 33.8 µM (active).

For `Cc1ccc(NC(=O)c2cccc(OCc3c(C)noc3C)c2)cc1S(=O)(=O)Nc1ccccc1Cl`, the Potency result is “inactive”. On to `O=C(NCc1cccnc1)c1nc(-c2ccccc2)n(-c2ccccc2)n1`, for which the Potency entry is “inactive”. In the case of `Cc1cc(=O)oc2ccc(OCc3ccccc3)cc12` it was “inactive”; in that of `CCN(CC)S(=O)(=O)c1cccc(C(=O)Nc2nc3cc4c(cc3s2)OCCO4)c1`, 21.3 µM (active). `CC1CCN(CCCNC(=O)CN2C(=O)CSc3ccc(S(=O)(=O)N4CCOCC4)cc32)CC1`: the Potency result is “inactive”. On to `COc1cccc(CNC(=O)CN2C(=O)CSc3ccc(S(=O)(=O)N4CCOCC4)cc32)c1`, for which the Potency entry is “inactive”. For `Cc1ccccc1-n1nnnc1SC1CCOC1=O` (configuration not stated), the Potency result was “inactive”. For `CC(C)(C)OC(=O)NCCCCCc1cn([C@@H](CO)C(=O)NCCCCCCCCCCC(=O)N2CCN(C(=O)OC(C)(C)C)CC2)nn1`, the Potency was 16.9 µM (active). As to `COc1ccc(NC2CCCN(C(=O)CCc3cccc(F)c3)C2)cc1` (configuration not stated), the Potency result was “inactive”. To `O=C(CC1C(=O)NCCN1Cc1cccc(F)c1F)NCCCC1CCCC1` (configuration not stated) belongs “inactive”; to `C[C@@H](NC(=O)[C@@H]1Cc2ccccc2CN1)C(=O)NC1CCCCC1`, “inactive”; to `Cc1ncsc1CCOC(=O)C1C2CC3CC(C2)CC1C3` (configuration not stated), 30.1 µM (active). Regarding `N#Cc1ccc(C(=O)Nc2nc(-c3cccs3)c(C(=O)C(F)(F)F)s2)cc1`, the Potency is 6.01 µM (active). On to `O=C(CCC(=O)Nc1ccccc1)N/N=C/c1ccncc1`, for which the Potency result is “inactive”. To `CCN(c1ccccc1)S(=O)(=O)c1ccc(C(=O)N(CCCN(C)C)c2nc3cc4c(cc3s2)OCO4)cc1` belongs “inactive”; to `O=C(NN=C1CCCC1)c1cc(Cl)cc(Cl)c1O`, “inactive”. As for `CCCCN1C(=O)c2ccc(C(=O)Nc3ccc(C)c(S(=O)(=O)N(C)C)c3)cc2C1=O`, the Potency was 23.9 µM (active). Take `Nc1nnc(COc2ccc(Br)cc2Br)s1`: the Potency entry is “inactive”.

With `COc1ccc(CC(=O)Oc2cc(C)ccc2C)cc1`, the Potency result was “inactive”. In the case of `COc1cc(C(=O)N/N=C/c2cn(Cc3ccccc3)c3ccccc23)ccc1O` it was “inactive”. With `CCCCNC(=O)CC1C(=O)N(Cc2ccccc2)C(C)c2nc3ccccc3n21` (configuration not stated), the Potency result was “inactive”. With `C=CCNC(=O)c1ccc(NC(=O)C2=CSCCO2)cc1`, the Potency result is “inactive”. In the case of `Cc1ccc(NS(=O)(=O)c2cc(C(=O)Nc3cccc([N+](=O)[O-])c3)ccc2C)cc1`, the Potency was 21.3 µM (active). To `CS(=O)(=O)N(Cc1ccccc1)c1ccc(C(=O)N2CCN(c3cccc(Cl)c3)CC2)cc1` belongs “inactive”; to `COc1ccc(-c2cc(C3CCN(c4cc(Cl)nc(N)n4)CC3)[nH]n2)cc1`, 37.9 µM (active); to `O=C1C=C(c2ccc(Cl)c(C(F)(F)F)c2)C[C@@H](c2ccc(Cl)cc2)C1`, “inactive”.

Regarding `COC(=O)CN(c1ccc(C)cc1)S(=O)(=O)c1ccc2c(c1)n(C)c(=O)c(=O)n2C`, the Potency entry is “inactive”. Consider `COc1ccc(/C=C2\CC/C(=C\c3ccc(OC)c(OC)c3)C2=O)cc1OC`, for which the Potency was 19 µM (active). On to `N#CC(C#N)=NNc1ccc(S(=O)(=O)N2CCCCC2)cc1`, for which the Potency is 3.01 µM (active). Take `Cc1onc(-c2c(Cl)cccc2Cl)c1C(=O)N1CCc2ccccc2C1`: the Potency entry was “inactive”.

Turning to `Cc1ccc(NC(=S)c2nc3ccccc3s2)cc1`, the Potency result was “inactive”. For the molecule `Cc1ccc(NC(=O)CCc2nnc3ccc(NCc4ccco4)nn23)nc1`, the Potency entry is “inactive”. Take `Cn1c(CNC(=O)c2ccc(Cl)cc2)nnc1SCC(=O)NC1CCCC1`: the Potency result was “inactive”. Regarding `Cc1ccc(OCc2nnc(NC(=O)c3cccnc3)s2)cc1`, the Potency entry was “inactive”. `CC(C)(C)c1ccc(C(=O)CC(Sc2ccc(Cl)cc2)C(=O)O)cc1` (configuration not stated): the Potency was 37.9 µM (active). For `COCCCn1c(=O)c2sccc2n(Cc2cccc(C)c2)c1=O`, the Potency result is “inactive”. For the molecule `COC(=O)c1sc(-c2ccc(Cl)cc2)cc1NC(=O)/C=C/C(=O)O`, the Potency was 30.1 µM (active).

With `C=CCN1C(=O)/C(=C/c2ccc(OC(C)=O)c(OCC)c2[N+](=O)[O-])SC1=S`, the Potency is 7.57 µM (active). On to `CC1CCN(Cc2c(C(=O)N/N=C/c3cc(Cl)ccc3O)nnn2-c2nonc2N)CC1`, for which the Potency result was “inactive”.

These data come from PubChem BioAssay AID602292 (National Center for Advancing Translational Sciences (NCATS), 2012).
